Reference: PubChem BioAssay (Tox21)
“And” between values parts separate entries of the source, which are not always exact repeats. Equal entries are not always repeated. Records with an inconclusive call do not appear. A structure can be active in one record and inactive in another. The source made the active and inactive calls. Unless noted, calls follow the shape of the dose curve; as a rule, active = well fitted curve in the direction sought with a large enough effect in the repeat runs; inconclusive = weak or mixed curves; inactive = no such curve, though single readings can be large; an effect the other way counts as inactive or inconclusive.

Assays:
[1] = qHTS assay for small molecule agonists of the p53 signaling pathway (AID 651631; calls by dose curve; also: nearly all actives have a fitted effect of over 15% in size; also: potency is read from the fitted curve at half-maximal effect)
Procedure, shortened: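 Quantitative high-throughput format: 4,000 p53RE-bla HCT-116 cells/well, 5 h pre-incubation, 16 h compound exposure at 37 °C, 2 h room-temperature substrate step, fluorescence intensity measured.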

[2] = qHTS assay for small molecules that induce genotoxicity in human embryonic kidney cells expressing luciferase-tagged ATAD5 (AID 651632); also: nearly all actives have a fitted effect of over 15% in size
Procedure, shortened: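 HEK293T cells carrying a luciferase reporter tagged to ATAD5 were exposed to compound or DMSO vehicle for 16 hr at 37C, 5% CO2. Amplite was added, and after 30 min at room temperature luciferase activity was read as a marker of ATAD5 induction.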

[3] = qHTS assay for small molecule agonists of the p53 signaling pathway - cell viability (AID 651633; calls by dose curve; also: nearly all actives have a fitted effect of over 30% in size; also: potency is read from the fitted curve at half-maximal effect;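 as to activity change, negative = cytotoxicity: p53RE-bla HCT reporter cells with a stable beta-lactamase p53 reporter; series mostly up to about 83 µM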)
Procedure, shortened: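 Viability counter-read: CellTiter-Glo luminescence (30 min, room temperature) in the same p53RE-bla plates. These plates had been exposed to compounds for 16 h at 37 C.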

[4] = qHTS assay for small molecules that induce genotoxicity in human embryonic kidney cells expressing luciferase-tagged ATAD5 - cell viability (AID 651634; calls by dose curve; also: nearly all actives have a fitted effect of over 25% in size)
Procedure, shortened: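 HEK293T cells expressing luciferase-tagged ATAD5 were exposed to compound or DMSO for 15.5 hr at 37C, 5% CO2. Viability was then read as live-cell protease activity by CellTiter-Fluor fluorescence after 30 min at 37C.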

[5] = qHTS assay for small molecule disruptors of the mitochondrial membrane potential - cell viability (AID 720634; calls by dose curve;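 also: human HepG2 liver cancer cells; series mostly up to about 83 µM; nearly all actives have a fitted effect of over 20% in size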)
Procedure, shortened: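 HepG2 cells seeded overnight at 37 C, then exposed to compound or DMSO for 1 hr at 37 C, 5% CO2. m-MPI dye added, then CellTiter-Glo for 30 min at room temperature; viability read as ATP luminescence.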

[6] = qHTS assay for small molecule disruptors of the mitochondrial membrane potential (AID 720635); also: potency is read from the fitted curve at half-maximal effect
Procedure, shortened: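 Mitochondrial membrane potential tracked with Mito-MPS dye, red aggregates (ex 540/em 590 nm) against green monomers (ex 490/em 535 nm). Compound treatment 1 hr at 37C, dye 30 min in HepG2.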

[7] = qHTS assay to test for compound auto fluorescence at 590 nm (red) in HepG2 cells (AID 720674)
Procedure, shortened: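 We screened compounds on adherent HepG2 cells, incubating them for an hour at 37 C in 5% CO2 before reading emission at 590 nm under 540 nm excitation; values reflect equivalence to Rose Bengal sodium fluorescence.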

[8] = qHTS assay to test for compound auto fluorescence at 535 nm (green) in HepG2 cells (AID 720675)
[9] = qHTS assay to test for compound auto fluorescence at 460 nm (blue) in HEK293 cells (AID 720678)
Procedure, shortened: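 Intrinsic compound fluorescence is recorded in live HEK293 cultures after overnight incubation at 37C, 5% CO2, using excitation 405 nm and emission 460 nm. Values are referenced to triamterene.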

[10] = qHTS assay to test for compound auto fluorescence at 590 nm (red) in HEK293 cells (AID 720679)
Procedure, shortened: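 Red autofluorescence, HEK293 cells: 2,000 cells/well; attach 4-5 hr 37C; add 23 nL cpd or DMSO; incubate o/n 37C 5% CO2; read Ex540/Em590; Rose Bengal sodium reference.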

[11] = qHTS assay to test for compound auto fluorescence at 535 nm (green) in HEK293 cells (AID 720680)
[12] = qHTS assay to test for compound auto fluorescence at 460 nm (blue) in HEK293 cell free culture (AID 720681)
Procedure, shortened: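 Blue fluorescence (Ex 405/Em 460 nm, triamterene-equivalent) was read immediately after pin transfer of compound or DMSO into medium (DMEM, 10% FBS) without cells.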

[13] = qHTS assay to test for compound auto fluorescence at 535 nm (green) in HEK293 cell free culture (AID 720682)
Procedure, shortened: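 Measurement is a direct plate read of green fluorescence (485 nm in, 535 nm out) after compound addition to serum-supplemented DMEM lacking cells, with fluorescein used to express intensities.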

[14] = qHTS assay to test for compound auto fluorescence at 590 nm (red) in HEK293 cell free culture (AID 720683)
Procedure, shortened: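 Red-channel autofluorescence of compounds in culture medium (DMEM, 10% FBS), no cells, measured at 540/590 nm. Rose Bengal sodium is the reference fluorophore for equivalence.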

[15] = qHTS assay to test for compound auto fluorescence at 590 nm (red) in HepG2 cell free culture (AID 720684)
Procedure, shortened: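 Steps: dispense MEM/10% FBS medium, no cells; pin compound or DMSO vehicle; read red channel, Ex/Em 540/590 nm. Output given as Rose Bengal sodium equivalents.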

[16] = qHTS assay to test for compound auto fluorescence at 460 nm (blue) in HepG2 cell free culture (AID 720685)
Procedure, shortened: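 Compound (23 nL) or DMSO pinned into cell-free MEM with 10% FBS; blue fluorescence read at 405/460 nm excitation/emission, expressed as auto-fluorescence equivalency to triamterene.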

[17] = qHTS assay to test for compound auto fluorescence at 460 nm (blue) in HepG2 cells (AID 720687)
Procedure, shortened: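 Blue-channel autofluorescence (Ex/Em 405/460 nm, triamterene-equivalent) was measured after 1 hr compound exposure at 37 C, 5% CO2. Cells were HepG2, plated overnight at 37 C in MEM plus 10% FBS.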

[18] = target: Glucocorticoid receptor (Homo sapiens) (UniProt P04150); test: qHTS assay to identify small molecule agonists of the glucocorticoid receptor (GR) signaling pathway (AID 720691; active = well fitted activation curve with a large enough effect in the signal ratio in the repeat runs, not every such curve was filed as active; the % refers to the signal ratio)
Procedure, shortened: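 GR-bla HeLa cells (beta-lactamase reporter under glucocorticoid response element) were plated 4 h at 37 C/5% CO2, given compounds in DMSO, and incubated 18 h at 37 C. LiveBLAzer B/G FRET substrate was added for 2 h at room temperature, then fluorescence intensity read.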

[19] = target: Glucocorticoid receptor (Homo sapiens) (UniProt P04150); test: qHTS assay to identify small molecule antagonists of the glucocorticoid receptor (GR) signaling pathway (AID 720692; active = well fitted inhibition curve with a large enough effect in the signal ratio in the repeat runs, not every such curve was filed as active; the % refers to the signal ratio; also: potency is read from the fitted curve at half-maximal effect)
Procedure, shortened: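 GR-bla HeLa cells (beta-lactamase reporter under glucocorticoid response element) were pre-plated 4 h at 37 C, treated with compounds plus 5 nM dexamethasone (final) for 18 h, then read by LiveBLAzer B/G FRET fluorescence after 2 h.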

[20] = qHTS assay to test for compound auto fluorescence at 535 nm (green) in HepG2 cell free culture (AID 720686)
% is scaled to controls: 0 for no effect and ±100 for the full control effect.

Chain of Glucocorticoid receptor (Homo sapiens) (P04150 whole entry, looked up): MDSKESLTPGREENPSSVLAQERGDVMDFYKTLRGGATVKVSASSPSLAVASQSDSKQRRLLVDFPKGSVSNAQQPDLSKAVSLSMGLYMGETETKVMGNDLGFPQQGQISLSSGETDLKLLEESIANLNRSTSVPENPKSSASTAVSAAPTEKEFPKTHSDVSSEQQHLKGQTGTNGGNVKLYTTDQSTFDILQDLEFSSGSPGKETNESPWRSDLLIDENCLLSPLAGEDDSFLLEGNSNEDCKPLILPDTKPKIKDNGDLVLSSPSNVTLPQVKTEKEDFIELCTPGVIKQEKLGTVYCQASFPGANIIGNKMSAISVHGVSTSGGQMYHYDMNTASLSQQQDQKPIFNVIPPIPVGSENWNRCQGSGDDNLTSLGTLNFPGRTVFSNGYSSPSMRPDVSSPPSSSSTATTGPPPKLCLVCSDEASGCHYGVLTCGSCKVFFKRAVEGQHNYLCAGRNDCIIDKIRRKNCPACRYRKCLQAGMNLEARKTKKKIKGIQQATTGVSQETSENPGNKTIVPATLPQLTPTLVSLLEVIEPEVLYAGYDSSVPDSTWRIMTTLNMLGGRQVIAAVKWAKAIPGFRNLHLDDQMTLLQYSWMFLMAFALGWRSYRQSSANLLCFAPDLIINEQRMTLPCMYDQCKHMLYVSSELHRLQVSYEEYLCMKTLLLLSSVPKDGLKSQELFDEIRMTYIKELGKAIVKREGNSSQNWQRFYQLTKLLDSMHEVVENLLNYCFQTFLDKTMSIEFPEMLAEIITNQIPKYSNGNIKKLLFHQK

O=C(O)O
inactive: activation [1] -6.09% [at 8.3 µM] | activation [2] 4.66% [at 8.08 µM] | activity change, negative = cytotoxicity [3] 14.5% [at 8.08 µM] | activity, negative = cytotoxicity [4] 16.8% [at 8.08 µM] | activity change, negative = cytotoxicity [5] 7.92% [at 8.08 µM] | ratio activity, negative = MMP loss [6] 7.15% [at 8.08 µM] | fluorescence, relative to Rose Bengal [7] -0.453% [at 3.72 µM] | fluorescence, % of fluorescein control [8] -0.0364% [at 3.72 µM] | fluorescence, % of triamterene [9] -0.0075% [at 3.72 µM] | fluorescence, % of fluorescent control [10] 0.462% [at 3.72 µM] | fluorescence, % of fluorescein [11] -0.0067% [at 3.72 µM] | fluorescence, % of fluorescent control [12] 0.0957% [at 3.72 µM] | activity change [13] -0.0576% [at 3.72 µM, stronger effect = higher value] | fluorescence, % of fluorescent control [14] -0.0236% [at 3.72 µM] | fluorescence, % of Rose Bengal [15] 0.0094% [at 3.72 µM] | fluorescence, % of fluorescent control [16] 0.0077% [at 3.72 µM] | fluorescence, % of fluorescent control [17] -0.0691% [at 3.72 µM] | activation [18] -0.133% [at 6.9 µM] | activity change, negative = inhibition [19] -1.88% [at 7.04 µM]

CCCCC(CC)CN1CN(CC(CC)CCCC)CC(C)(N)C1 (centres undefined)
inactive: Potency [1] | Potency [2] | Potency [3] | Potency [4] | Potency [5] | Potency [6] | fluorescence, relative to Rose Bengal [7] 0.775% [at 18.6 µM] | fluorescence, % of fluorescein control [8] 0.0031% [at 18.6 µM] | fluorescence, % of triamterene [9] -0.206% [at 18.6 µM] | fluorescence, % of fluorescent control [10] -0.0426% [at 18.6 µM] | fluorescence, % of fluorescent control [12] -0.0323% [at 18.6 µM] | activity change [13] 0.0339% [at 18.6 µM, stronger effect = higher value] | fluorescence, % of fluorescent control [14] -0.232% [at 18.6 µM] | fluorescence, % of fluorescent control [16] -0.127% [at 18.6 µM] | fluorescence, % of fluorescein control [20] -0.051% [at 18.6 µM] | fluorescence, % of fluorescent control [17] -0.0067% [at 18.6 µM]

OC[C@@H](O)[C@@H](O)CO
inactive: Potency [1] | Potency [2] | Potency [3] | Potency [4] | Potency [5] | Potency [6] | Potency [7] | Potency [8] | Potency [9] | Potency [10] | Potency [11] | Potency [13] | Potency [14] | Potency [16] | Potency [20] | Potency [17] | Potency [18]

Nc1nc2c(ncn2COCCO)c(=O)[nH]1
inactive: Potency [1] | Potency [2] | Potency [3] | Potency [4] | Potency [5] | Potency [6] | fluorescence, % of fluorescein control [8] 0.0011% [at 18.6 µM] | fluorescence, % of triamterene [9] -0.0369% [at 18.6 µM] | fluorescence, % of fluorescent control [10] -0.073% [at 18.6 µM] | fluorescence, % of fluorescein [11] 0.029% [at 18.6 µM] | activity change [13] -0.0229% [at 18.6 µM, stronger effect = higher value] | fluorescence, % of Rose Bengal [15] -0.264% [at 18.6 µM] | fluorescence, % of fluorescent control [16] 0.0242% [at 18.6 µM] | fluorescence, % of fluorescein control [20] -0.0997% [at 18.6 µM] | fluorescence, % of fluorescent control [17] 0.176% [at 18.6 µM] | Potency [18] | Potency [19]

CCCCCCCC
inactive: Potency [1] | Potency [2] | Potency [3] | Potency [4] | Potency [5] | Potency [6] | Potency [7] | Potency [9] | Potency [10] | Potency [11] | Potency [12] | Potency [13] | Potency [14] | Potency [15] | Potency [16] | Potency [20] | Potency [17] | Potency [18] | Potency [19]

CC1=Nc2ccccc2C1(C)C
inactive: Potency [1] | Potency [2] | Potency [3] | Potency [4] | Potency [5] | Potency [6] | Potency [7] | Potency [8] | Potency [10] | Potency [11] | Potency [12] | Potency [13] | Potency [15] | Potency [16] | Potency [20] | Potency [17] | Potency [18]

CCCCCCCC/C=C\CCCCCCCCN
inactive: Potency [1] | Potency [2] | Potency [3] | Potency [4] | Potency [5] | Potency [6] | Potency [7] | Potency [8] | Potency [9] | Potency [10] | Potency [11] | Potency [13] | Potency [14] | Potency [15] | Potency [16] | Potency [20] | Potency [17]

C=CC(C)(CCC=C(C)C)OC=O (centres undefined)
inactive: Potency [1] | Potency [2] | Potency [3] | Potency [4] | Potency [5] | Potency [6] | Potency [7] | Potency [8] | Potency [9] | Potency [10] | Potency [11] | Potency [13] | Potency [14] | Potency [15] | Potency [16] | Potency [20] | Potency [17] | Potency [18] | Potency [19]

CC(=O)OCC=C(C)C
inactive: Potency [1] | Potency [2] | Potency [3] | Potency [4] | Potency [5] | Potency [6] | Potency [7] | Potency [8] | Potency [9] | Potency [10] | Potency [11] | Potency [12] | Potency [13] | Potency [14] | Potency [15] | Potency [20] | Potency [17] | Potency [18]

CCCCCCCCCCCCCC[N+](C)(C)C
inactive: Potency [2] | Potency [4] | Potency [5] | Potency [7] | Potency [8] | Potency [9] | Potency [10] | Potency [11] | Potency [13] | Potency [14] | Potency [16] | Potency [20] | Potency [17]
active: Potency [1] 21.1 µM | Potency [3] 26.6 µM | Potency [6] 17.6 µM and 13.2 µM and 6.85 µM | Potency [19] 15.5 µM

CCCCC/C=C\C/C=C\CCCCCCCC(=O)O
inactive and 54.5 µM (active): Potency [3]
inactive and 68.6 µM (active): Potency [1]
inactive: Potency [2] | Potency [4] | Potency [5] | Potency [6] | Potency [7] | Potency [8] | Potency [9] | Potency [10] | Potency [11] | Potency [12] | Potency [13] | Potency [14] | Potency [15] | Potency [16] | Potency [20] | Potency [17]
